Hits are enriched below; roughly 18% of the tested compounds scored in any of these assays.
Six1-Eya2 inh = blocks human Six1 binding to Eya2; Q15475+O00167; AlphaScreen GST-Six1/His-Eya2 binding, biochemical; active compounds read low; activity change, % (no concentration beside the values); 0.56% of 360,000 active; AID 651725; in the data active means activity change below about -65%; inconclusive means mostly about -30% to -63%
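Six1/Eya2 binding was read as AlphaScreen signal after compounds were pinned into GST-Six1 plus His-tagged Eya2 (5X stock 250/500 nM) in pH 8.0 Tris/NaCl/TCEP buffer, beads added, then incubated 1 h, 37 C, dark.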
CtBP-E1A blk = inhibitors of CtBP/E1A interaction | AlphaScreen GST-E1A/His-CtBP binding, 1536-well; active compounds read low | AID 651724 | 0.49% of 340,000 active | activity change, % (concentration not given with the values); in the data active means activity change below about -65%; inconclusive means mostly about -30% to -63%
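Protein mix (5X: 125 nM each GST-E1A, His-CtBP) was incubated with pinned compound 2 h at 37 deg C in dark, in 50 mM Tris pH 8.0 buffer with 300 mM NaCl. Glutathione donor and nickel acceptor beads followed; AlphaScreen signal read after 1 h.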
DT40 TDP1 CPT = DT40-hTDP1 cell growth loss with CPT | chicken DT40 Tdp1-/-;hTDP1 cells + 20 nM CPT, ATP luminescence, 48 h | Potency, µM (top dose mostly 46.2 µM), for inactives: at the top dose activity change, negative = growth inhibition, actives largely listed as inhibitors | 12% of 420,000 active; further: potency means the concentration at half of the fitted maximal effect; nearly all actives have a fitted effect of over 55% in size
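Chicken DT40 Tdp1-/- cells complemented with human TDP1, 400 cells/well, exposed to compounds plus 20 nM camptothecin for at least 48 h at 37 C; viability read as ATP content by CellTiter-Glo luminescence.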
DT40 TDP1 no CPT = qHTS for Inhibitors of human tyrosyl-DNA phosphodiesterase 1 (TDP1): qHTS in cells in absence of CPT | DT40 Tdp1-/- hTDP1 cells, no CPT, ATP luminescence, 48 h | Potency, µM (series often up to 46.2 µM), for the others: at the highest dose activity change, negative = growth inhibition, actives largely listed as inhibitors | 15% of 420,000 active; further: potency means the concentration at half of the fitted maximal effect; nearly all actives have a fitted effect of over 55% in size
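Cells were dispensed at 400 per well, compounds added by pin tool, plates incubated ≥48 hr at 37 °C, then CellTiter-Glo added for 30 min at room temperature before luminescence reading. Line: DT40 Tdp1-/- complemented with hTDP1; camptothecin omitted.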
TDP1 inh = TDP1 (human) enzyme inhibition | recombinant TDP1, AlphaScreen DNA substrate cleavage | Potency, µM (top dose mostly 130 µM), without a hit: top-dose activity change, negative = inhibition, actives largely listed as inhibitors | Q9NUW8 | AID 485290 | 0.28% of 350,000 active; further: potency means the concentration at half of the fitted maximal effect; nearly all actives have a fitted effect of over 40% in size
Target sequence (Q9NUW8 whole entry, looked up): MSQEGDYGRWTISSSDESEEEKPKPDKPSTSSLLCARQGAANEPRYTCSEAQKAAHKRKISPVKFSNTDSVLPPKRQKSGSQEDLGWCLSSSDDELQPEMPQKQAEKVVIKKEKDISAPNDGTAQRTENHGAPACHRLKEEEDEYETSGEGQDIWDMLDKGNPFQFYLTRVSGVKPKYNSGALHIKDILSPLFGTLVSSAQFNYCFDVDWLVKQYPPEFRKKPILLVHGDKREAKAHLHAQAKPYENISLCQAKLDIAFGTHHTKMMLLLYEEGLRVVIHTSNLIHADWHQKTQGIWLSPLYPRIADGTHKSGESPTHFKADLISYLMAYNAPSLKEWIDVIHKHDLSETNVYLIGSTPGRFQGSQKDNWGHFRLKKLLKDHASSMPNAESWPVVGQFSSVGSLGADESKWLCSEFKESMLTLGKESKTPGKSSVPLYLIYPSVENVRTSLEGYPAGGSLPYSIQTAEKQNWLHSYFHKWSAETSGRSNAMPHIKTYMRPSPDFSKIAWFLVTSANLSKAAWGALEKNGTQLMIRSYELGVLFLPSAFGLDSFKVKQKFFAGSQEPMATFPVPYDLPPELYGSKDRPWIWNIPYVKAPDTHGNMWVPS
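E. coli-derived human Tdp1, 1 nM final. Cpd preinc 15 min RT; substrate 15 nM final, 5 min RT; AS bead mix 10 ug/ml final, 10 min RT. Signal loss = tyrosine-FITC cleavage. No-enzyme wells = max signal.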
IL1B secr inh = inflammasome signaling inhibition, IL-1 beta readout | THP-1 LPS/ATP IL-1B secretion, AlphaLISA, 16 h; active compounds read low | 4.7% of 360,000 active | AID 743279 | activity change, % at 57.5 µM; in the data active means activity change below about -50%; inconclusive means mostly about -30% to -49%
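THP-1 cells pretreated 1 hr with compounds (up to 57.5 uM final), then stimulated with LPS (250 ng/mL final) plus ATP (1.25 mM final); secreted IL-1B measured by AlphaLISA after 16 hr, decreased signal indicating inhibition.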
* = called active by the depositor; i = inactive; ? = inconclusive; . = no result shown; [ ] = dose if it differs, or a comment. Unless noted, the call rests on the fitted dose curve; in most records, active means well fitted curve in the direction sought with a large enough effect; inconclusive means small, poorly fitted or top-dose-only effect, or another doubt; inactive means no such curve, though single readings can be large; an effect the other way counts as inactive or inconclusive. On the % scale 0 is the no-effect control and ±100 the full control effect.

SMILES	Six1-Eya2 inh	CtBP-E1A blk	DT40 TDP1 CPT	DT40 TDP1 no CPT	TDP1 inh	IL1B secr inh
COC(=O)CSc1nc2ccc(NC(C)=O)cc2s1	-2	2	-7%	1%	2%	-53*
Nc1ccc2c(c1)C(=NO)c1ccccc1-2	-22	?	18µM*	8.2µM*	.	-18
O=S(=O)(NCC1CCCO1)c1ccc(S(=O)(=O)N(Cc2ccccc2F)C2CCCCC2)cc1 (centres undefined)	0	-2	13µM*	?	.	-8
Cn1c(=O)c2c(-c3ccc(Cl)cc3)n(CCc3ccccc3)cc2n(C)c1=O	.	.	?	23µM*	14%	.
COc1ccc(-c2c[n+]3c(n2-c2ccccc2)SCC3)cc1OC	0	-1	-2%	?	0%	44
CCOC(=O)C1=C(C)c2ccccc2N(C(=O)OC)C1(C)C(=O)OCC (centres undefined)	-17	-11	10µM*	10µM*	-1%[56.1 µM]	-6
Cc1ccccc1N=Nc1c(C)[nH]n(C(N)=S)c1=O	-18	0	1.2µM*	1.2µM*	6%	0
Cc1ccc(N2C(=O)CSC23C(=O)Nc2ccccc23)cc1 (centres undefined)	-6	-1	-4%	-14%	-2%	0
CC(C)c1ccc(NCCC(=O)c2cccs2)cc1	-28	-20	5.2µM*	5.2µM*	8%	-26
CCN(CC)C(=O)c1cccc(-c2csc(C(C)(O)c3cccc(F)c3)n2)c1 (centres undefined)	0	-7	18µM*	23µM*	.	-23
CCCCNC(=O)c1nc(C2CCN(S(=O)(=O)c3csc(C(=O)O)c3)CC2)oc1-c1ccccc1	3	1	-6%	1%	.	21
O=C(N/N=C/c1cccs1)c1ccc2ccccc2c1	-6	5	15µM*	21µM*	4%[56.1 µM]	-19
COc1ccc(C(=O)NC(=S)N2CCCC2)cc1	0	-11	-9%	1%	3%	-14
Cc1ccc(C(=O)NCCSc2c(C)[nH]c3ccccc23)cc1[N+](=O)[O-]	-16	0	10µM*	21µM*	-3%	-23
CC/C(=N\NC(=O)c1ccc(CN(C)S(=O)(=O)c2ccc(C)cc2)cc1)c1ccc(OC(F)F)cc1	10	20	?	21µM*	3%	-16
CCOc1cc(-c2nc(C)c(C(C)=O)n2O)ccc1OCC(=O)Nc1ccccc1	-7	-29	?	?	8%	8
CCN(CC)S(=O)(=O)c1cccc(NC(=O)CNc2cccc(S(=O)(=O)N3CCCC3)c2)c1	-2	-6	1µM*	1.2µM*	0%	-9
Cc1ccc(-c2cc([C@H]3[C@H]4C=CC[C@@H](C)[C@@H]4C(=O)N3Cc3ccccc3)ccc2F)cc1	-4	10	?	21µM*	-4%	15
Cc1cnc(SCc2ccccn2)nc1C1CCCN(C(=O)c2coc3c2C(=O)CCC3)C1 (centres undefined)	.	.	?	23µM*	.	.
CCC(C(=O)n1cccc1C#N)c1ccccc1C (centres undefined)	7	3	2%	-10%	-7%	0
COc1ccc(C)cc1N(C(=O)c1ccccc1F)c1nc2ccccc2s1	1	1	?	18µM*	8%	8
C[C@@]12CCC[C@@](C)(C(=O)O)C1CC[C@@]13C[C@@H](NCc4ccccc4)[C@@](C)(CCC12)C3 (some centres undefined)	-11	0	?	21µM*	0%	0
O=C(CCCn1c(SCc2ccccc2F)nc2ccccc2c1=O)NCC1CCCO1 (centres undefined)	-4	2	-6%	?	4%	-25
COc1ccc(CCNC(=O)c2ccc(-n3c(C)cc4c3CCC(C)C4)cc2)cc1OC (centres undefined)	.	.	?	21µM*	7%	.
O=C(CSCc1ccccc1Cl)NNC(=S)Nc1ccccc1	-8	-14	-11%	?	12%	-21
SMILES	Six1-Eya2 inh	CtBP-E1A blk	DT40 TDP1 CPT	DT40 TDP1 no CPT	TDP1 inh	IL1B secr inh
COc1ccc(C)c2sc(NC(=O)c3ccc(S(=O)(=O)N4CCCC4)cc3)nc12	.	.	-21%	-29%	0%	.
O=c1c(CCc2ccccc2)nc2cnc(N3CCOCC3)nc2n1Cc1cccs1	.	.	-29%	-11%	.	.
CO[C@@H]1[C@@H](O[C@@H]2O[C@H](C)[C@@H](O[C@H]3C[C@@](C)(O)[C@@H](OC(=O)CC(C)C)[C@H](C)O3)[C@H](N(C)C)[C@H]2O)[C@@H](CC=O)C[C@@H](C)[C@@H](O)/C=C/C=C/C[C@@H](C)OC(=O)C[C@H]1O	.	.	6.7µM*	6µM*	.	.
CN(C)c1ccc(C(CNC(=O)c2ccc(C(C)(C)C)cc2)N2CCOCC2)cc1 (centres undefined)	.	.	16µM*	21µM*	9%	.
Cc1nn2c(=O)cc(COc3ccc(/C=C(\C#N)C(=O)Nc4ccccc4)cc3Cl)nc2s1	.	.	-10%	21µM*	.	.
CN(CC(=O)Nc1ccc(Cl)c(C(F)(F)F)c1)C(=O)c1cnccn1	-7	-11	?	?	0%	-24
N#C/C(=C\c1ccccc1)C(=O)Nc1cccnc1	4	.	1%	6%	-4%	13
CCc1nnc2c3ccccc3nc(N3CCN(c4cc(C)ccc4C)CC3)n12	.	.	?	1.3µM*	4%	.
Cc1noc(C)c1C(=O)N1CCC[C@@]2(CCN(C(=O)Nc3cccc(C#N)c3)C2)C1	.	.	7%	-3%	.	.
CC(c1nc2ccccc2c(=O)[nH]1)N1CCN(C)CC1 (centres undefined)	5	8	-14%	-7%	1%	28
COc1ccc2[nH]cc(/C=C/c3cc[n+](C)cc3)c2c1	11	.	?	5.2µM*	.	20
CC(=O)NC12CC3CC(C1)CC(C(=O)Oc1ccc(N(C)S(=O)(=O)c4cc(C)ccc4C)cc1)(C3)C2	-2	-1	?	16µM*	0%	-25

Compound activity from PubChem BioAssay.
